What all share (test): PBM; 200 nM protein, PBS
Settings in all cases: dsDNA, one strand shown

In assay [1] the target is HESX1 (Homo sapiens, UniProt Q9UBX0 95-180, R165K).
Assay [2] concerns the target CRX (Homo sapiens, UniProt O43186 26-111).
In assay [3] the target is HESX1 (Homo sapiens, UniProt Q9UBX0 95-180).
In assay [4] the target is CRX (Homo sapiens, UniProt O43186 26-111, E42D).
For assay [5], the target named is HESX1 (Homo sapiens, UniProt Q9UBX0 95-180, R109Q).
Assay [6] concerns the target HESX1 (Homo sapiens, UniProt Q9UBX0 95-180, P111T).
In assay [7] the target is HESX1 (Homo sapiens, UniProt Q9UBX0 95-180, F115L).
Chain of HESX1 (Homo sapiens, UniProt Q9UBX0 95-180, F115L) (Q9UBX0 95-180 F115L): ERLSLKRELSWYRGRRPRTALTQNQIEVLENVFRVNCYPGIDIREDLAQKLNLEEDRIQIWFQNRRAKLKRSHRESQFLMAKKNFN
The target of assay [8] is CRX (Homo sapiens, UniProt O43186 26-111, R41L).
Chain of CRX (Homo sapiens, UniProt O43186 26-111, R41L) (O43186 26-111 R41L): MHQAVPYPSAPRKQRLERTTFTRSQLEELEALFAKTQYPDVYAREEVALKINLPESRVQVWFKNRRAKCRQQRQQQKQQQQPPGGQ
The target in assay [9] is HOXB9 (Homo sapiens, UniProt P17482 171-250, T197M).
Chain of HOXB9 (Homo sapiens, UniProt P17482 171-250, T197M) (P17482 171-250 T197M): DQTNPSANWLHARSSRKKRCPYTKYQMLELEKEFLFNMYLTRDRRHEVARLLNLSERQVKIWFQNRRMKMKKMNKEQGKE
In assay [10] the target is PRRX1 (Homo sapiens, UniProt P54821 80-166, F113S).
Chain of PRRX1 (Homo sapiens, UniProt P54821 80-166, F113S) (P54821 80-166 F113S): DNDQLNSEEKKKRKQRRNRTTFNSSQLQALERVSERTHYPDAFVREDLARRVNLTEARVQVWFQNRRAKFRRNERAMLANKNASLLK
Assay [11] concerns the target HOXB6 (Homo sapiens, UniProt P17509 132-218, K202E).
The target in assay [12] is MSX2 (Homo sapiens, UniProt P35548 130-214, R199I).
Chain of MSX2 (Homo sapiens, UniProt P35548 130-214, R199I) (P35548 130-214 R199I): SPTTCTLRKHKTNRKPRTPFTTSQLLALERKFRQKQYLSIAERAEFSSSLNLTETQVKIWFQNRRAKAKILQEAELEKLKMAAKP
The target of another assay is T1, PAX4 (Homo sapiens, UniProt O43316 9-242, F177V).
T1 sequence: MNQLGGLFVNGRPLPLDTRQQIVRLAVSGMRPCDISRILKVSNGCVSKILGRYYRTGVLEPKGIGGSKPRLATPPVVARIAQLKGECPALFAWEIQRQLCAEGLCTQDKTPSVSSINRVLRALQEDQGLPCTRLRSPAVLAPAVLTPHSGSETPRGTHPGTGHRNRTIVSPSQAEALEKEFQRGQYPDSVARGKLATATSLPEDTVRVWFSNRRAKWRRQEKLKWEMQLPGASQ

Assay [13] deals with MSX2 (Homo sapiens, UniProt P35548 130-214).
Chain of MSX2 (Homo sapiens, UniProt P35548 130-214) (P35548 130-214): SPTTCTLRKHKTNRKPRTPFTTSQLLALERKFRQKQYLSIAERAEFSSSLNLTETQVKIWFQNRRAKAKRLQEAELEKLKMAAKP
Assay [14] addresses PROP1 (Homo sapiens, UniProt O75360 56-141, R99H).
The target of assay [15] is ALX3 (Homo sapiens, UniProt O95076 139-225, L168Q).
Chain of ALX3 (Homo sapiens, UniProt O95076 139-225, L168Q) (O95076 139-225 L168Q): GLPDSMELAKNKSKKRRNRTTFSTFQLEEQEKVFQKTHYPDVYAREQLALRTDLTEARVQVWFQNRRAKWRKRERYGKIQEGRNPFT
The target of assay [16] is MSX2 (Homo sapiens, UniProt P35548 130-214, F161Y).
Chain of MSX2 (Homo sapiens, UniProt P35548 130-214, F161Y) (P35548 130-214 F161Y): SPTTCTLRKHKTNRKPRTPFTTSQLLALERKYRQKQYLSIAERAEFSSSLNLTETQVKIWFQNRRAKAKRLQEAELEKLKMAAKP
In assay [17] the target is ALX3 (Homo sapiens, UniProt O95076 139-225, N203S).
Chain of ALX3 (Homo sapiens, UniProt O95076 139-225, N203S) (O95076 139-225 N203S): as the sequence (O95076 139-225 L168Q) above, with Q30L, N65S counted along it
Assay [18] has as its target PRRX1 (Homo sapiens, UniProt P54821 80-166).
The target in assay [19] is HOXA4 (Homo sapiens, UniProt Q00056 201-287, W262R).
Chain of HOXA4 (Homo sapiens, UniProt Q00056 201-287, W262R) (Q00056 201-287 W262R): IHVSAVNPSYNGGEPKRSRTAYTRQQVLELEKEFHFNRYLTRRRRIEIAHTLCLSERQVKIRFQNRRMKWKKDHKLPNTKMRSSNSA
For assay [20], the target named is HOXA4 (Homo sapiens, UniProt Q00056 201-287, R217L).
Chain of HOXA4 (Homo sapiens, UniProt Q00056 201-287, R217L) (Q00056 201-287 R217L): as the sequence (Q00056 201-287 W262R) above, with R17L, R62W counted along it
Assay [21] addresses HOXD13 (Homo sapiens, UniProt P35453 263-343, T313R).
Assay [22] concerns the target HOXD13 (Homo sapiens, UniProt P35453 263-343).
Assay [23] addresses HOXA4 (Homo sapiens, UniProt Q00056 201-287).
Assay [24] deals with HOXD13 (Homo sapiens, UniProt P35453 263-343, T313A).
Chain of HOXD13 (Homo sapiens, UniProt P35453 263-343, T313A) (P35453 263-343 T313A): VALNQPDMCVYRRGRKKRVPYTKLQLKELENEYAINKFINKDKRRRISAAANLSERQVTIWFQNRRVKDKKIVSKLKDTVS
For assay [25], the target named is HOXA4 (Homo sapiens, UniProt Q00056 201-287, W262F).
Chain of HOXA4 (Homo sapiens, UniProt Q00056 201-287, W262F) (Q00056 201-287 W262F): as the sequence (Q00056 201-287 W262R) above, with R62F counted along it
Assay [26] addresses HOXB6 (Homo sapiens, UniProt P17509 132-218).
Assay [27] deals with T2, VENTX (Homo sapiens, UniProt O95231 78-163, R121Q).
T2 sequence: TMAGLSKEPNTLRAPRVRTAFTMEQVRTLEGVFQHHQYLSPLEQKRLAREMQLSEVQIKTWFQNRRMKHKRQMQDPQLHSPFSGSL

Assay [28] addresses T3, VENTX (Homo sapiens, UniProt O95231 78-163).
T3 sequence: T2 sequence with Q44R

Assay [29] has as its target T4, VENTX (Homo sapiens, UniProt O95231 78-163, Y115F).
T4 sequence: T2 sequence with Y38F, Q44R

The target in assay [30] is HOXA2 (Homo sapiens, UniProt O43364 129-215, R185T).
Chain of HOXA2 (Homo sapiens, UniProt O43364 129-215, R185T) (O43364 129-215 R185T): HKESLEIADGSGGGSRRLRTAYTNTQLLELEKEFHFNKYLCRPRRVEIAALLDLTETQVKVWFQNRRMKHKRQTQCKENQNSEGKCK
For assay [31], the target named is HOXA2 (Homo sapiens, UniProt O43364 129-215, R185K).
Chain of HOXA2 (Homo sapiens, UniProt O43364 129-215, R185K) (O43364 129-215 R185K): as the sequence (O43364 129-215 R185T) above, with T57K counted along it
In assay [32] the target is HOXA2 (Homo sapiens, UniProt O43364 129-215, Y150S).
Chain of HOXA2 (Homo sapiens, UniProt O43364 129-215, Y150S) (O43364 129-215 Y150S): as the sequence (O43364 129-215 R185T) above, with Y22S, T57R counted along it
In assay [33] the target is NKX3-2 (Homo sapiens, UniProt P78367 192-278, P234S).
Chain of NKX3-2 (Homo sapiens, UniProt P78367 192-278, P234S) (P78367 192-278 P234S): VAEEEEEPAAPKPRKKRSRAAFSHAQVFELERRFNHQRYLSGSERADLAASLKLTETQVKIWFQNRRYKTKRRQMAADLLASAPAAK
Assay [34] concerns the target HOXA2 (Homo sapiens, UniProt O43364 129-215).
In assay [35] the target is NKX3-2 (Homo sapiens, UniProt P78367 192-278).
Chain of NKX3-2 (Homo sapiens, UniProt P78367 192-278) (P78367 192-278): as the sequence (P78367 192-278 P234S) above, with S43P counted along it
For assay [36], the target named is HOXB9 (Homo sapiens, UniProt P17482 171-250).
Chain of HOXB9 (Homo sapiens, UniProt P17482 171-250) (P17482 171-250): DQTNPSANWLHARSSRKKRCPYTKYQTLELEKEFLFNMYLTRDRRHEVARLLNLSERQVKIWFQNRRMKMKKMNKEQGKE
Assay [37] concerns the target PROP1 (Homo sapiens, UniProt O75360 56-141).
In assay [38] the target is HOXB9 (Homo sapiens, UniProt P17482 171-250, R186Q).
Chain of HOXB9 (Homo sapiens, UniProt P17482 171-250, R186Q) (P17482 171-250 R186Q): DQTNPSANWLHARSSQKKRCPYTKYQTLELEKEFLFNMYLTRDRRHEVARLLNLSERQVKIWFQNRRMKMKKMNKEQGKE
The target of assay [39] is PROP1 (Homo sapiens, UniProt O75360 56-141, F88S).
Chain of PROP1 (Homo sapiens, UniProt O75360 56-141, F88S) (O75360 56-141 F88S): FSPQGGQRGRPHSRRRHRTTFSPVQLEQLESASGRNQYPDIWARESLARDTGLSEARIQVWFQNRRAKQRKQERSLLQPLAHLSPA

Numbering of substitutions follows the chain as printed.

Chain of HOXB6 (Homo sapiens, UniProt P17509 132-218, K202E) (P17509 132-218 K202E): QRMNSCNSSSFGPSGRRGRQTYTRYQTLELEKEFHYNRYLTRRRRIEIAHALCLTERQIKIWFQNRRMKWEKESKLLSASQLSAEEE
Chain of HESX1 (Homo sapiens, UniProt Q9UBX0 95-180, R109Q) (Q9UBX0 95-180 R109Q): as the sequence (Q9UBX0 95-180 F115L) above, with R15Q, L21F counted along it
Chain of HESX1 (Homo sapiens, UniProt Q9UBX0 95-180) (Q9UBX0 95-180): as the sequence (Q9UBX0 95-180 F115L) above, with L21F counted along it
Chain of HESX1 (Homo sapiens, UniProt Q9UBX0 95-180, R165K) (Q9UBX0 95-180 R165K): as the sequence (Q9UBX0 95-180 F115L) above, with L21F, R71K counted along it
Chain of HESX1 (Homo sapiens, UniProt Q9UBX0 95-180, P111T) (Q9UBX0 95-180 P111T): as the sequence (Q9UBX0 95-180 F115L) above, with P17T, L21F counted along it
Chain of HOXB6 (Homo sapiens, UniProt P17509 132-218) (P17509 132-218): as the sequence (P17509 132-218 K202E) above, with E71K counted along it
Chain of PRRX1 (Homo sapiens, UniProt P54821 80-166) (P54821 80-166): as the sequence (P54821 80-166 F113S) above, with S34F counted along it
Chain of PROP1 (Homo sapiens, UniProt O75360 56-141, R99H) (O75360 56-141 R99H): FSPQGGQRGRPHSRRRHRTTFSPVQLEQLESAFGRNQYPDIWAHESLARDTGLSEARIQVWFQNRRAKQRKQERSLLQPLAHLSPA
Chain of CRX (Homo sapiens, UniProt O43186 26-111) (O43186 26-111): as the sequence (O43186 26-111 R41L) above, with L16R counted along it
Chain of PROP1 (Homo sapiens, UniProt O75360 56-141) (O75360 56-141): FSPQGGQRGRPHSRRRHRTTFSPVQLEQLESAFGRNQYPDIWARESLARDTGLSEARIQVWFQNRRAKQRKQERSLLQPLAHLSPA
Chain of HOXD13 (Homo sapiens, UniProt P35453 263-343) (P35453 263-343): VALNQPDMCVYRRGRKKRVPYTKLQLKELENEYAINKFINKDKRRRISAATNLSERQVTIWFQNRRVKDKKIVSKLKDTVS
Chain of HOXA4 (Homo sapiens, UniProt Q00056 201-287) (Q00056 201-287): as the sequence (Q00056 201-287 W262R) above, with R62W counted along it
Chain of HOXA2 (Homo sapiens, UniProt O43364 129-215) (O43364 129-215): as the sequence (O43364 129-215 R185T) above, with T57R counted along it
Chain of HOXD13 (Homo sapiens, UniProt P35453 263-343, T313R) (P35453 263-343 T313R): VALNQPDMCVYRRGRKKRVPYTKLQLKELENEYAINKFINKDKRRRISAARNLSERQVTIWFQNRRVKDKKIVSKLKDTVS
Chain of CRX (Homo sapiens, UniProt O43186 26-111, E42D) (O43186 26-111 E42D): as the sequence (O43186 26-111 R41L) above, with L16R, E17D counted along it

As for GCCGGTCC, the binding signal was 6.49 upbm affinity estimate (log intensity, higher = more binding, comparable within an allelic series) in the assay with HESX1 [1]; 8.03 upbm affinity estimate (log intensity, higher = more binding, comparable within an allelic series) with CRX [2]; 6.35 upbm affinity estimate (log intensity, higher = more binding, comparable within an allelic series) in the assay with HESX1 [3]; 8.04 upbm affinity estimate (log intensity, higher = more binding, comparable within an allelic series) with CRX [4]; 6.44 upbm affinity estimate (log intensity, higher = more binding, comparable within an allelic series) with HESX1 [5]; 6.43 upbm affinity estimate (log intensity, higher = more binding, comparable within an allelic series) in the assay with HESX1 [6]. Also, the binding signal with HESX1 [7] is 6.58 upbm affinity estimate (log intensity, higher = more binding, comparable within an allelic series); in the assay with CRX [8], 8.24 upbm affinity estimate (log intensity, higher = more binding, comparable within an allelic series).

With ACAATTAT, the binding signal with HESX1 [1] was 11.8 upbm affinity estimate (log intensity, higher = more binding, comparable within an allelic series); in the assay with HOXB9 [9] it was 9.96 upbm affinity estimate (log intensity, higher = more binding, comparable within an allelic series); in the assay with PRRX1 [10] it was 11.2 upbm affinity estimate (log intensity, higher = more binding, comparable within an allelic series); with HOXB6 [11], 9.99 upbm affinity estimate (log intensity, higher = more binding, comparable within an allelic series); in the assay with HESX1 [3], 12.1 upbm affinity estimate (log intensity, higher = more binding, comparable within an allelic series); with MSX2 [12], 12.6 upbm affinity estimate (log intensity, higher = more binding, comparable within an allelic series). In addition, the binding signal in the assay with PAX4 is 10.6 upbm affinity estimate (log intensity, higher = more binding, comparable within an allelic series); in the assay with MSX2 [13], 13.8 upbm affinity estimate (log intensity, higher = more binding, comparable within an allelic series); with HESX1 [5], 8.44 upbm affinity estimate (log intensity, higher = more binding, comparable within an allelic series); in the assay with PROP1 [14], 10.8 upbm affinity estimate (log intensity, higher = more binding, comparable within an allelic series); with ALX3 [15] it was 10.2 upbm affinity estimate (log intensity, higher = more binding, comparable within an allelic series); with HESX1 [6], 10.3 upbm affinity estimate (log intensity, higher = more binding, comparable within an allelic series). In addition, the binding signal with MSX2 [16] is 13.4 upbm affinity estimate (log intensity, higher = more binding, comparable within an allelic series); with HESX1 [7], 7.61 upbm affinity estimate (log intensity, higher = more binding, comparable within an allelic series); with ALX3 [17] it was 8.71 upbm affinity estimate (log intensity, higher = more binding, comparable within an allelic series); with PRRX1 [18], 13.2 upbm affinity estimate (log intensity, higher = more binding, comparable within an allelic series).

As for GCCCCCCA, the binding signal in the assay with HESX1 [1] was 6.24 upbm affinity estimate (log intensity, higher = more binding, comparable within an allelic series); in the assay with HOXA4 [19], 9.56 upbm affinity estimate (log intensity, higher = more binding, comparable within an allelic series); in the assay with HOXB6 [11], 8.7 upbm affinity estimate (log intensity, higher = more binding, comparable within an allelic series); with HESX1 [3], 6.28 upbm affinity estimate (log intensity, higher = more binding, comparable within an allelic series); in the assay with HOXA4 [20] it was 9.68 upbm affinity estimate (log intensity, higher = more binding, comparable within an allelic series); with HOXD13 [21], 9.1 upbm affinity estimate (log intensity, higher = more binding, comparable within an allelic series). Besides, the binding signal with HOXD13 [22] is 9.22 upbm affinity estimate (log intensity, higher = more binding, comparable within an allelic series); with HOXA4 [23], 9.71 upbm affinity estimate (log intensity, higher = more binding, comparable within an allelic series); with HESX1 [5], 6.41 upbm affinity estimate (log intensity, higher = more binding, comparable within an allelic series); with HESX1 [6], 6.34 upbm affinity estimate (log intensity, higher = more binding, comparable within an allelic series); in the assay with HOXD13 [24], 9.24 upbm affinity estimate (log intensity, higher = more binding, comparable within an allelic series); with HESX1 [7], 6.4 upbm affinity estimate (log intensity, higher = more binding, comparable within an allelic series). For the same sequence, the binding signal with HOXA4 [25] was 9.58 upbm affinity estimate (log intensity, higher = more binding, comparable within an allelic series); in the assay with HOXB6 [26], 8.91 upbm affinity estimate (log intensity, higher = more binding, comparable within an allelic series).

Regarding CCGCCCCC, the binding signal with HESX1 [1] was 6.46 upbm affinity estimate (log intensity, higher = more binding, comparable within an allelic series); in the assay with VENTX [27], 8.05 upbm affinity estimate (log intensity, higher = more binding, comparable within an allelic series); with VENTX [28] it was 7.95 upbm affinity estimate (log intensity, higher = more binding, comparable within an allelic series); in the assay with PRRX1 [10] it was 9.06 upbm affinity estimate (log intensity, higher = more binding, comparable within an allelic series); with VENTX [29] it was 7.95 upbm affinity estimate (log intensity, higher = more binding, comparable within an allelic series); with HOXB6 [11], 8.84 upbm affinity estimate (log intensity, higher = more binding, comparable within an allelic series). The binding signal in the assay with HESX1 [3] is 6.33 upbm affinity estimate (log intensity, higher = more binding, comparable within an allelic series); in the assay with HOXA2 [30] it was 6.99 upbm affinity estimate (log intensity, higher = more binding, comparable within an allelic series); with HOXA2 [31] it was 9.92 upbm affinity estimate (log intensity, higher = more binding, comparable within an allelic series); with HESX1 [5] it was 6.51 upbm affinity estimate (log intensity, higher = more binding, comparable within an allelic series); with HESX1 [6], 6.43 upbm affinity estimate (log intensity, higher = more binding, comparable within an allelic series); with HESX1 [7], 6.41 upbm affinity estimate (log intensity, higher = more binding, comparable within an allelic series). Also, the binding signal is 10.2 upbm affinity estimate (log intensity, higher = more binding, comparable within an allelic series) in the assay with HOXA2 [32]; 10.4 upbm affinity estimate (log intensity, higher = more binding, comparable within an allelic series) with NKX3-2 [33]; 8.75 upbm affinity estimate (log intensity, higher = more binding, comparable within an allelic series) with PRRX1 [18]; 6.94 upbm affinity estimate (log intensity, higher = more binding, comparable within an allelic series) in the assay with HOXA2 [34]; 8.81 upbm affinity estimate (log intensity, higher = more binding, comparable within an allelic series) with HOXB6 [26]; 10.4 upbm affinity estimate (log intensity, higher = more binding, comparable within an allelic series) with NKX3-2 [35].

Turning to GCGAGCGC, the binding signal with HESX1 [1] was 6.46 upbm affinity estimate (log intensity, higher = more binding, comparable within an allelic series); with HOXB9 [9], 8.46 upbm affinity estimate (log intensity, higher = more binding, comparable within an allelic series); with HESX1 [3], 6.44 upbm affinity estimate (log intensity, higher = more binding, comparable within an allelic series); with HOXB9 [36], 8.32 upbm affinity estimate (log intensity, higher = more binding, comparable within an allelic series); with PROP1 [37] it was 6.62 upbm affinity estimate (log intensity, higher = more binding, comparable within an allelic series); with HESX1 [5] it was 6.48 upbm affinity estimate (log intensity, higher = more binding, comparable within an allelic series). Moreover, the binding signal was 6.66 upbm affinity estimate (log intensity, higher = more binding, comparable within an allelic series) with PROP1 [14]; 6.41 upbm affinity estimate (log intensity, higher = more binding, comparable within an allelic series) in the assay with HESX1 [6]; 8.42 upbm affinity estimate (log intensity, higher = more binding, comparable within an allelic series) with HOXB9 [38]; 6.75 upbm affinity estimate (log intensity, higher = more binding, comparable within an allelic series) with PROP1 [39]; 6.54 upbm affinity estimate (log intensity, higher = more binding, comparable within an allelic series) in the assay with HESX1 [7].
